The campaign covered roughly 420,000 compounds. About 50,000 (12%) were called active. A call without a number means that no potency is given here. Another 26% or so got no clear call; they are omitted. Calls follow the shape of the dose curve; as a rule, active = well fitted inhibition curve with a large enough effect; inconclusive = small, poorly fitted or top-dose-only effect; inactive = flat fitted curve, though single readings scatter. The full list was thinned out, with actives kept by preference.
Test: qHTS for Inhibitors of human tyrosyl-DNA phosphodiesterase 1 (TDP1): qHTS in cells in presence of CPT; also: nearly all actives have a fitted effect of over 55% in size
Settings: chicken DT40 Tdp1-/-;hTDP1 cells + 20 nM CPT, ATP luminescence, 48 h; series mostly up to 46.2 µM
Outline: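 Chicken DT40 Tdp1-/- cells complemented with human TDP1, 400 cells/well, exposed to compounds plus 20 nM camptothecin for at least 48 h at 37 C; viability read as ATP content by CellTiter-Glo luminescence.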
Potency is read from the fitted curve at half-maximal effect.

SMILES | Potency
CCCC[C@@H]1CN=C(N)N1CCc1cc(C(F)(F)F)cc(C(F)(F)F)c1 | 3.66 µM (active)
CCn1c(O)c2ccc(C(=O)N=NC(=O)c3cccnc3)cc2c1O | inactive
CN(C)S(=O)(=O)c1ccc(NC(=O)COC(=O)c2n[nH]c3ccccc23)cc1 | 14.6 µM (active)
Cc1nc2ccccc2c(=O)n1-c1ccc(NS(=O)(=O)c2ccc(F)cc2F)cc1 | inactive
COc1cc(NC(=O)CCNC(=O)Cn2ccc3ccccc3c2=O)cc(OC)c1OC | inactive
O=C1CC2(CCCC2)Oc2ccc(Cl)cc21 | inactive
Cc1ccc2c(c1)N(C(=O)CCC(=O)NCc1ccccc1F)CC(C)O2 (stereo not given) | inactive
CCC1CN(S(=O)(=O)c2cc(-c3cc(C)no3)ccc2C)c2cc(C)ccc2O1 (stereo not given) | 20.6 µM (active)
CCS(=O)(=O)C1=NSC2=NC(=O)/C(=C\c3ccc(OS(=O)(=O)c4ccccc4)cc3)C(=N)N21 | inactive
CSc1ccccc1NC(=O)CN(C)CC(=O)Nc1cccc(Br)c1 | inactive
COCCCNC(=O)[C@H]1N2C(=O)c3ccccc3C2SC1(C)C (stereo not given in full) | inactive
NNC(=O)C1CCCn2c1nc1sc3c(c1c2=O)CCCC3 (stereo not given) | inactive
Cc1noc(C)c1-c1cc(NCc2cccnc2)ncn1 | inactive
CN(C)CCNC(=O)c1[nH]nc2c1CCc1ccccc1-2 | inactive
Cc1ccn2c(=O)nc(SCC(=O)NCc3ccc4c(c3)OCO4)nc2c1 | inactive
CC(=O)N1CCN(C(=O)c2cccc(S(=O)(=O)Nc3ccc(C)cc3)c2)CC1 | inactive
Cc1ccsc1C(=O)NNC(=O)COc1ccc(Br)cc1 | inactive
COc1ccc(-c2noc(CCC(=O)N(C)c3ccccc3C)n2)cc1 | inactive
O=C(CNS(=O)(=O)c1ccc2c(c1)OCCCO2)N1CCN(c2ccc(F)cc2)CC1 | 20.6 µM (active)
O=C(Nc1ccccc1)O/N=C1\CCCCC1c1ccc([N+](=O)[O-])cc1[N+](=O)[O-] (stereo not given) | inactive
O=C1N[C@H](Cc2c[nH]c3ccccc23)COC(=O)[C@H](Cc2ccc(F)cc2)C/C=C\C[C@H]1CC(=O)N(CCO)Cc1ccccc1 | 23.1 µM (active)
COc1ccc(C(=O)COC(=O)C(O)c2ccccc2)c(OC)c1 (stereo not given) | inactive
Cc1cccc(N(CC(=O)N2CCCC2)S(C)(=O)=O)c1C | inactive
CN(CC(=O)Nc1ccccc1Cl)C(=O)COc1cccc2c1OC(C)(C)C2 | inactive
Cn1cnc([N+](=O)[O-])c1Sc1ccccc1 | 18.4 µM (active)

SMILES | Potency
Cc1ccc2c(c1)N(CC(=O)N1CCCC(C)C1)C(=O)CO2 (stereo not given) | inactive
O=C(Nc1ccccc1)/C(=C\c1ccco1)NC(=O)c1ccco1 | inactive
Nc1nonc1-n1nnc(C(=O)N/N=C/c2ccc(Cl)cc2)c1-c1ccc2c(c1)OCO2 | inactive
Cc1cc(C)c2c(-n3cccc3)c(NC(=O)OCc3ccccc3)sc2n1 | inactive
COc1ccc(Cc2nnc(NC(=O)c3ccc(OC)cc3OC)s2)cc1 | inactive
CCN(CC(=O)NCc1ccc(F)cc1)S(=O)(=O)c1ccc(Cl)s1 | inactive
COc1cccc(-n2c(=O)c3c(C)c(C(=O)N(C)C)sc3n(Cc3cccc(C)c3)c2=O)c1 | inactive
COc1ccc(OC)c(S(=O)(=O)N2CCCC(C(=O)NCCc3ccccc3)C2)c1 (stereo not given) | inactive
CCOc1ccc(NC(=O)CN(C)C(=O)c2c(C)noc2C)cc1OCC | inactive
CC1CC1C(=O)OCC(=O)Nc1cccc(F)c1 (stereo not given) | inactive
CCN(CC)c1ccc(/C=N/Nc2nc(C)cc(C)n2)c(O)c1 | 4.11 µM (active)
CC(C)(C)NC(=O)NC(=O)COC(=O)C1(C)CC1(Cl)Cl (stereo not given) | inactive
Cc1nc(CC(=O)NNS(=O)(=O)c2ccc(F)c(Cl)c2)cs1 | inactive
COc1ccc(CNC2CCCCC2)cc1 | inactive
Oc1[nH]c2ccccc2c1N=Nc1c(F)c(F)c(F)c(F)c1F | 8.2 µM (active)
Nc1nc2cc(Cl)ccc2n1N | inactive
O=C(c1ccco1)N1CCN(C(=O)C2CC(c3ccc(F)cc3)=NO2)CC1 (stereo not given) | inactive
CCCCN1C(=O)c2ccc(C(=O)Nc3ccc(S(=O)(=O)N(C)C)cc3)cc2C1=O | inactive
CC(C)OCCCNC(=O)CNC(=O)c1cccs1 | inactive
COc1ccccc1-n1cnc2cc(NS(=O)(=O)c3ccccc3)ccc21 | inactive
Cn1c(=O)c2c(n3c4ccccc4nc13)NC(=O)CC2c1cccc(Cl)c1 (stereo not given) | inactive
C/C(N)=C(/C#N)C(=O)COC(=O)C1CCN(C(=O)c2ccc(Cl)cc2)CC1 | inactive
O=C(NCCc1ccccc1)C1CC1 | inactive
COc1cccc(COC(=O)C2CCN(S(=O)(=O)c3cccs3)CC2)c1OC | inactive
COCc1[nH]nc2c1C(C1C=CCCC1)C(C#N)=C(N)O2 (stereo not given) | 13 µM (active)

SMILES | Potency
CC(C)(C)c1cc(=O)n2c(nc3ccccc32)[nH]1 | inactive
COc1ccc(Cc2nc3ccc(C(=O)NCc4ccccc4Cl)cc3o2)cc1 | 16.4 µM (active)
COc1ccc(C2CC(=O)Nc3c2c(=O)nc2c(C)cccn32)cc1OC (stereo not given) | inactive
CC(=O)N1CCC(N(C(=O)Nc2ccc(Cl)cc2)C(C)C)CC1 | inactive
O=c1[nH]c(-c2cccs2)nc2ccccc12 | inactive
CCOC(=O)CSC1=N/C(=C/c2ccc(-n3cncn3)cc2)C(=O)N1C(C)=O | 20.6 µM (active)
CCCC12CN3CC(C)(CN(C1)C3c1ccccc1Cl)C2=O (stereo not given) | inactive
OCCc1ccc(NCCc2ccco2)cc1 | inactive
CC(NC(=O)C(=O)N/N=C/c1ccc(Cl)cc1)c1ccccc1 (stereo not given) | inactive
O=C(CN1C(=O)c2cccnc2Oc2ccc(Cl)cc21)NCCc1ccccc1 | inactive
CN(c1ccccc1)S(=O)(=O)c1ccc2[nH]c(=O)[nH]c2c1 | inactive
CN(C(=N)N)c1ccc(/C=C2\C=Cc3ccccc32)cc1 | 5.01 µM (active)
Cc1ccc(CNS(=O)(=O)c2ccc(-c3cc(C(F)(F)F)on3)s2)cc1 | inactive
CC(C)Oc1ccc(Oc2ccc(C(F)(F)F)cn2)cc1 | inactive
O=C(NCCc1ccc(Cl)cc1)C1CC(=O)N(C2CCCCC2)C1 (stereo not given) | inactive
COc1ccc(CCNc2nc(-c3ccc(Cl)cc3)cc(C(F)(F)F)n2)cc1OC | 23.1 µM (active)
Cc1cc(OCCCC(=O)NCCN2C(=O)S/C(=C\c3cccnc3)C2=O)ccc1Cl | 8.2 µM (active)
c1cnc(Nc2nc(-c3ccc4ccccc4c3)cs2)nc1 | 29.1 µM (active)
Cc1ccc(Oc2cnn(-c3ccccc3)c(=O)c2Br)cc1 | inactive
COc1ccc(N2CCN(S(=O)(=O)c3cc(Br)cnc3N)CC2)cc1 | inactive
COc1cc(C#Cc2ccc3cc(CCCO)oc(=O)c3c2)cc(OC)c1 | 0.651 µM (active)
CCc1ccc(S(=O)(=O)Nc2ccc(C)c(NS(C)(=O)=O)c2)cc1 | inactive
OCC(O)CN(c1ccccc1)c1ccccc1 (stereo not given) | inactive
CCC/C(C)=N\Nc1nc2c(c(=O)n(C)c(=O)n2C)n1C | 18.4 µM (active)
CCN(/N=C/c1ccccc1)c1cc(=O)n(C)c(=O)[nH]1 | inactive

SMILES | Potency
COc1ccccc1CNC(=O)COn1nnc2ccc(S(=O)(=O)N3CCOCC3)cc21 | inactive
O=C(NCCCN1CCOCC1)c1cn(-c2ccccc2)nc1-c1ccc(F)cc1 | inactive
CCCCC(NC(=O)c1cccc(Br)c1)C(=O)O (stereo not given) | inactive
CC(C)CN1CC(C)C(=O)N(c2ccccc2)C1=S (stereo not given) | inactive
O=C(NC1CCC(O)CC1)c1ccccc1OCc1ccc(F)cc1 (stereo not given) | inactive
Cc1ccc(N2CCN(c3ccc([N+](=O)[O-])cn3)CC2)c(C)c1 | inactive
CCC(=O)N1CCC(C(N)=O)(N2CCCCC2)CC1 | inactive
CN(CC1CCCO1)S(=O)(=O)c1ccc(C(=O)Nc2ccc([N+](=O)[O-])cc2)cc1 (stereo not given) | 23.1 µM (active)
Cc1ccc(CCNC(=O)CN2C(=O)CSc3ccc(S(=O)(=O)N4CCOCC4)cc32)cc1 | inactive
COC(=O)c1c(NC(=O)COc2ccc(Cl)cc2Cl)sc2c1CC(C)(C)NC2(C)C | 7.31 µM (active)
CCCc1cc(=O)[nH]c(SCC(=O)N2CCN(S(=O)(=O)c3ccc(C)cc3C)CC2)n1 | inactive
NC(=O)c1nsc(C(=O)N(CCCN2CCOCC2)C(C(=O)NC2CCCCC2)c2ccc(Cl)cc2)c1N (stereo not given) | inactive
Cc1ccnc(NS(=O)(=O)c2ccc(NC(=O)c3ccc(S(=O)(=O)N4CCOCC4)cc3)cc2)n1 | inactive
O=C1/C(=C\c2ccsc2)NC(=S)N1c1ccccc1 | inactive
CN(CCc1ccccc1)C(=O)c1cccc(NC(=O)Cc2cccc(NC(=O)C3CCCN(C(=O)C4CCC4)C3)c2)c1 (stereo not given) | 18.4 µM (active)
Nc1ccccc1-c1nc2ccncc2[nH]1 | inactive
CCOC(=O)COc1ccc(Cl)cc1C1NC(=O)NC(C)=C1C(C)=O (stereo not given) | inactive
CCn1ccnc1CN(C)Cc1nc(-c2ccc3c(c2)OCO3)no1 | inactive
Cc1cccc(OCC(O)CN2CCN(S(=O)(=O)c3ccc(C)cc3C)CC2)c1 (stereo not given) | inactive
COC(=O)c1cc(NC(=O)c2ccco2)ccc1N1CCOCC1 | inactive
COc1ccc(-n2ncc3c(SCC(=O)NNC(C)=O)ncnc32)cc1 | inactive
C[C@H](NC(=O)c1ccccc1)C(=O)OCC(=O)c1c[nH]c2ccccc12 | inactive
COc1ccc(C(CC(=O)Nc2ccc(C)cc2)NC(=O)C(F)(F)F)cc1 (stereo not given) | inactive
CCC(=O)N1CCc2cc(S(=O)(=O)NC(Cc3ccccc3)C(=O)NCc3ccc(C)cc3)ccc21 (stereo not given) | inactive
O=C(c1ccncc1)N1CCC2(CCCN(C(c3ccccc3)c3ccccc3)C2)CC1 | 16.4 µM (active)
